Sampled rows, rich in hits. Any-hit rate of the full collection: about 2%.
ABHD5 PLIN5 PPI: ABHD5-PLIN5 protein interaction inhibition. Split G. princeps luciferase complementation, luminescence, 4 h. inhibition, % at 4 µM. 360,000 tested, 0.78% active;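 active = inhibition above the mean inhibition across every tested compound plus 3 SD, cut at about 22% in these data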;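 also: 0% = DMSO only wells and the 100% control is not disclosed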
NOD2 RIPK2 PPI: NOD2-RIPK2 protein interaction inhibition. CHO BLA complementation NOD2-RIPK2, CCF4 ratio. inhibition, % at 4.98 µM. 360,000 tested, 0.38% active. AID 624267; in the data active = inhibition above about 21%;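 also: 0% = vehicle only and 100% = reference blocker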
TLR4 MyD88 comp: blocks binding of human TLR4 to MyD88. HeLa CL3-4 TLR4/MyD88 BLA complementation, FRET ratio. O00206+Q99836. inhibition, % at 8.4 µM. 200,000 tested, 0.18% active; in the data active = inhibition above about 25%;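 also: 0% = vehicle and 100% = reference inhibitor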
Beta2AR agonist: human beta-2 adrenergic receptor agonism by FAP; Am2.2-beta2AR cells, FAP receptor internalization, flow cytometry; 340,000 tested, 0.43% active; response, % (concentration not given with the values); P07550;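 active = response above a set limit, near 3 SD of response in nonfluorescent compounds, cut at about 42% in these data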
TLR9-MyD88 block: TLR9-MyD88 interaction inhibition. 340,000 tested, 0.21% active. AID 504734. CHO BLA complementation TLR9-MyD88, CCF4 FRET ratio. inhibition, % at 4.98 µM;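 active = inhibition above the mean over all tested compounds plus 3 SD, cut at about 21% in these data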;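 also: 0% = DMSO only wells and 100% = clavulanate BLA inhibitor control wells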
Target sequence (Q99836 whole entry, looked up): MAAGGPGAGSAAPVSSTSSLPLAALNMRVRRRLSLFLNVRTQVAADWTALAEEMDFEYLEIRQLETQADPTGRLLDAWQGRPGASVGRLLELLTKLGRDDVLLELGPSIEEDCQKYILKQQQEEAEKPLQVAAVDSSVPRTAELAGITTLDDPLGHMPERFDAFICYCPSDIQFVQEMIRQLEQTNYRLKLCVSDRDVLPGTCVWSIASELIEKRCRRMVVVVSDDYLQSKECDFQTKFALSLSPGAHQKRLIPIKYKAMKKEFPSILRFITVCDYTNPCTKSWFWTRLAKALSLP
Target sequence (Q9NR96 whole entry, looked up): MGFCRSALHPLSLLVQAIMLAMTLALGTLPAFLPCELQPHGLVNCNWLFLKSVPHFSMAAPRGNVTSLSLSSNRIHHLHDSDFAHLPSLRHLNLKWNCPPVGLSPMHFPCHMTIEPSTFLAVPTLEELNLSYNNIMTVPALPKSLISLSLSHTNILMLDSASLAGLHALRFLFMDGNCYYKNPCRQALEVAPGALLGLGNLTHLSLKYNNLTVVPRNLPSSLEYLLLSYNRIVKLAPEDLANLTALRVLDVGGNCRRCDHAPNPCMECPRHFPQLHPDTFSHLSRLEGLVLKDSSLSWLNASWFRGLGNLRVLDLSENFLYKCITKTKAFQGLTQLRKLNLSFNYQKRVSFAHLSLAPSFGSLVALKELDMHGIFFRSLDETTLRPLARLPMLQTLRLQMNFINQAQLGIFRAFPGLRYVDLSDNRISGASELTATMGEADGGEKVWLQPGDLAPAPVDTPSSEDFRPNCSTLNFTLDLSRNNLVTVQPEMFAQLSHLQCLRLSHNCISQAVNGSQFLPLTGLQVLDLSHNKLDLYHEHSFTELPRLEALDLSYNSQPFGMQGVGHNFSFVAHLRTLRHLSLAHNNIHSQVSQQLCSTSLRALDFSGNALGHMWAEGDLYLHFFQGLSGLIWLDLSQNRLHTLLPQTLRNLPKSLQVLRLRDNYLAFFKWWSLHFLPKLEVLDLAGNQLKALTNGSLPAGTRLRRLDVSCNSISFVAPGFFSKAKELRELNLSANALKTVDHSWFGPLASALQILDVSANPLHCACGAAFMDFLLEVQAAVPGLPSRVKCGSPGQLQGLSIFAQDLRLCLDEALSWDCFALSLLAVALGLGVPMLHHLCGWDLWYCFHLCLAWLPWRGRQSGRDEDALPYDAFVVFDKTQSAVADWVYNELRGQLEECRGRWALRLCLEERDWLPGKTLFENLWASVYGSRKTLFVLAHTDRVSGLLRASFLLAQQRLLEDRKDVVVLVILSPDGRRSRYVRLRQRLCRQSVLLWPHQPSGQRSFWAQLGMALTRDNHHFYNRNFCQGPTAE
Exocytosis inh: blocks lytic granule exocytosis | AID 651702 | TALL-104 LAMP-1 surface exposure, flow cytometry; cells stimulated with thapsigargin and PMA | 360,000 tested, 0.66% active | inhibition, % at 10 µM;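 active = inhibition above about 55%, limit read from the data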
NOD2-RIPK2 conf: confirmation of human NOD2-RIPK2 interaction inhibitors; shares compounds with NOD2 RIPK2 PPI; CHO cells, NOD2-RIPK2 BLA complementation, CCF4 FRET; inhibition, % at 4.98 µM; 1,200 tested, 70% active;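 active = mean inhibition across replicates above a set limit taken from the earlier primary screen, cut at about 21% in these data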;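 also: 0% = DMSO-only wells and the high end = clavulanate BLA-blocked wells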
NOD2 BLA counter: hits BLA reporter in NOD2-RIPK2 inhibitor counterscreen; shares compounds with NOD2 RIPK2 PPI; CHO BLA reporter, CCF4 FRET ratio; inhibition, % at 4.98 µM; 1,200 tested, 57% active; AID 624371;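 active = mean inhibition above the low-control mean inhibition plus three low-control SD, cut at about 11% in these data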;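 also: 0% = DMSO only wells and 100% = clavulanate high control wells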
Granule exo CP1: lytic granule exocytosis inhibition. shares compounds with Exocytosis inh. TALL-104 cells, LAMP-1 externalization, flow cytometry; stimulated with PMA plus thapsigargin. inhibition, % at 10 µM. 1,500 tested, 11% active. AID 651954; in the data active = inhibition above about 60%;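 also: 0% = stimulated vehicle wells and 100% = unstimulated wells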
Starred values were filed as active, the others as inactive; / = no result given.

SMILES	ABHD5 PLIN5 PPI	NOD2 RIPK2 PPI	TLR4 MyD88 comp	Beta2AR agonist	TLR9-MyD88 block	Exocytosis inh	Granule exo CP1	others
COc1ccc(Cn2nnnc2C(C(C)C)N(Cc2ccco2)Cc2cccs2)cc1 (configuration not stated)	-6.0	-3.6	4.9	2.4	-0.5	57.2*	-14.0
O=C1OCCN1C(=O)[C@H]1[C@H](c2ccc(F)cc2)C(c2cccc(Cl)c2)=NN1c1ccc(Br)cc1	0.7	26.2*	/	-4.5	-12.8	0.0	/	NOD2-RIPK2 conf=14.7;NOD2 BLA counter=48.1*
COc1ccc(N2CCN(CC(=O)Nc3ccc(C)cc3Br)CC2)cc1	4.3	25.8*	/	1.3	-8.1	11.5	/	NOD2-RIPK2 conf=-6.9;NOD2 BLA counter=-6.6
O=C(O)c1cccc(-c2ccc(/C=N/Nc3ccc([N+](=O)[O-])cc3)o2)c1	11.3	27.8*	/	-187.7	19.2	13.2	/	NOD2-RIPK2 conf=30.0*;NOD2 BLA counter=31.6*
CCCCN(Cc1cc2ccccc2[nH]c1=O)S(=O)(=O)c1ccc(C)cc1	-0.4	10.4	/	-15.4	-3.7	6.4	/
CC(C)n1nccc1N(Cc1ccc(Cl)cc1)S(=O)(=O)c1ccccc1	3.0	-4.1	/	3.5	-3.9	97.3*	2.2
Cn1c(N)c(C(=O)COC(=O)C2Cc3ccccc3CN2S(C)(=O)=O)c(=O)n(C)c1=O (configuration not stated)	-0.5	-6.9	/	/	-0.2	-12.8	/
CC(C)(C)c1ccc(-c2nc(NCc3cccnc3)c3ccccc3n2)cc1	-9.5	5.7	-7.9	3.0	1.5	3.6	/
COC(=O)C1=CN(c2ccc(C(C)(C)C)cc2)C(N)=C(C#N)C1c1cccc2ccccc12 (configuration not stated)	-1.6	-6.0	/	/	/	-6.1	/
COc1ccc(C2NC(=O)c3ccccc3N2)cc1OC (configuration not stated)	-2.1	0.5	8.9	6.2	-0.3	3.4	/
CC(=O)N1CCC(C(=O)N2c3ccccc3N=C(c3ccc(C(F)(F)F)cc3)C2C(=O)NC(C)(C)C)CC1 (configuration not stated)	5.0	7.0	/	/	/	-7.7	/
COC(=O)C[C@@H]1C=C[C@@H](NS(=O)(=O)c2ccccc2OC)[C@@H](CO)O1	-0.2	-11.4	/	/	/	-3.9	/
CCN(CC)c1ccc2c(C)c(-c3ccc(N)cc3)c(=O)oc2c1	-6.0	27.3*	14.9	26.0	12.3	25.0	/	NOD2-RIPK2 conf=23.6*;NOD2 BLA counter=32.7*
CCN1CCN(Cc2ccc(NC(=O)c3ccc(C)c(NC(=O)c4ccno4)c3)cc2C(F)(F)F)CC1	-2.2	3.6	/	9.6	1.7	-1.8	/
Cc1ccc(C)c(N2CCN(C3C(=O)Nc4ccccc4-n4nnnc43)CC2)c1 (configuration not stated)	-0.2	-9.6	/	/	/	9.5	/
Cc1ccc(C(=O)/C=C/c2cn(CC(O)CN3CCOCC3)c3ccccc23)cc1 (configuration not stated)	20.1	22.8*	5.4	5.2	19.1	14.8	/	NOD2-RIPK2 conf=36.2*;NOD2 BLA counter=35.4*
CNS(=O)(=O)c1cc(N(C)S(=O)(=O)c2ccc(C)cc2)c(C)cc1C	-1.6	-4.0	-2.7	4.7	-11.3	0.6	/
O=C(CCN=C1NS(=O)(=O)c2ccccc21)OCc1nnc(-c2ccc([N+](=O)[O-])cc2)o1	0.7	-9.6	/	-6.5	-5.6	4.6	/
CC(C)c1ccc(C2CC(=O)c3cnc(N4CCc5ccccc5C4)nc3C2)cc1 (configuration not stated)	9.2	-2.2	-1.1	-0.4	-4.9	0.8	/
COc1ccc([C@@H]2CC(=O)[C@@H]3CN(S(=O)(=O)c4ccc(Cl)cc4)[C@H](c4ccc(C)cc4)C[C@@H]3N2S(=O)(=O)c2ccccc2)cc1	5.8	-6.2	/	/	/	-6.4	/
COc1ccc(CCNC(=O)C2CCN(c3nccc(C)n3)CC2)cc1	-5.7	-9.0	1.9	-2.9	2.7	-6.4	/
CCOc1ccc(S(=O)(=O)Nc2ccc(C(=O)NCC(c3ccco3)N(C)C)cc2)cc1 (configuration not stated)	0.1	24.6*	/	-3.1	-2.2	-2.0	/	NOD2-RIPK2 conf=5.1;NOD2 BLA counter=0.0
O=[N+]([O-])c1ccc(N2CCOCC2)cc1O	-0.7	-2.5	/	3.8	-2.1	0.0	/
COCCNC(=O)C1(C)CCN(C(=O)c2cccnc2Oc2ccccc2)C1 (configuration not stated)	4.4	2.6	/	/	/	-3.2	/
COC(=O)c1cn(CCOc2ccc(C)cc2)c2ccccc12	-15.7	3.5	9.9	-6.7	3.2	-1.9	/
SMILES	ABHD5 PLIN5 PPI	NOD2 RIPK2 PPI	TLR4 MyD88 comp	Beta2AR agonist	TLR9-MyD88 block	Exocytosis inh	Granule exo CP1	others
Cc1cc(Nc2cccc(Cl)c2)c2ccccc2n1	11.9	-2.5	/	0.0	-9.6	77.5*	-8.2
CCc1ccc2nc(N(CCCN(C)C)C(=O)c3ccc(S(=O)(=O)N4CCc5ccccc5C4)cc3)sc2c1	20.0	21.7*	/	34.9	14.6	77.3*	86.8*	NOD2-RIPK2 conf=23.4*;NOD2 BLA counter=4.8
CCOCCCNC(=S)N1CCCN(c2nc3c(C)c(C)ccc3cc2C#N)CC1	-5.7	-3.3	7.3	-4.4	-6.0	90.6*	78.9*
O=C1C(=O)c2cccnc2-c2ncccc21	100.5*	40.8*	/	/	/	105.1*	/	NOD2-RIPK2 conf=2.9;NOD2 BLA counter=3.8
CC(C)C(=O)c1cc2c(cc1NC(=O)c1cccs1)OCCO2	-2.2	1.5	-5.3	-9.9	-15.1	75.0*	-11.1
CCCCCCCCN1C(=O)[C@H](CC(=O)NCc2ccc(OC)c(OC)c2)C[C@@]2(C(=O)OCC)CCCC=C12	3.9	2.0	/	/	/	4.0	/
CS(=O)(=O)N(Cc1ccc(C(=O)Nc2ccccc2Sc2ccccc2)cc1)c1ccccc1	9.4	-3.4	1.5	7.5	-13.1	85.1*	-1.5
O=C(Nc1ccc(N2CCN(c3ncccc3C(F)(F)F)CC2)nc1)c1cccs1	1.7	5.5	/	21.7	-4.4	74.6*	17.6
COc1ccc(NC(=O)c2sc(=O)n(Cc3ccc(F)c(Cl)c3)c2C)cc1OC	7.4	10.4	/	/	/	3.6	/
Cc1ccc(S(=O)(=O)N2CCCCC2)cc1C(=O)N(CCc1ccccc1)Cc1ccccc1	-2.4	-6.8	/	13.3	-2.2	1.7	/
COc1cccc(C(=O)C(CCC#N)c2ccccc2)c1 (configuration not stated)	5.3	-4.5	/	/	-5.2	-5.6	/
O=C(NCc1ccco1)C(=O)c1c[nH]c2ccccc12	0.0	31.6*	8.3	-1.4	1.2	-17.2	/	NOD2-RIPK2 conf=-1.8;NOD2 BLA counter=-3.8
CN(C)c1ccc(/C=C2\CCC/C(=C\c3ccccc3)C2=O)cc1	5.4	-4.3	12.8	-9.5	16.6	9.1	/
CCOc1ccccc1C(=O)NCC(=O)NCC(C)(C)N1CCOCC1	0.3	28.9*	/	0.6	-10.9	8.0	/	NOD2-RIPK2 conf=-3.7;NOD2 BLA counter=-1.7
O=C(O)CNc1nc(NCc2ccc(Cl)cc2)ccc1[N+](=O)[O-]	3.3	-4.6	/	/	6.0	1.1	/
CCOC(=O)c1cc(-c2csc(Nc3c(C)cc(C)cc3C)n2)on1	2.4	-8.0	/	12.6	3.0	90.8*	85.7*
CCN(CC)c1nc(C)nc2c1cnn2CCc1ccccc1	-4.6	-8.7	-4.7	-5.8	2.5	71.1*	-3.4
CC(C)C[C@@H]1COc2cc(N3CCC[C@H]3CO)ccc2S(=O)(=O)N1	0.8	-12.2	/	/	/	12.5	/

Compound activity as filed in PubChem BioAssay.
